Data reported in ChEMBL document CHEMBL3988442, “University of Dundee, Small-Polar-MMV Screening Library” (2021).

How the values were obtained:
[1] = target: T1, Aspartate--tRNA(Asp/Asn) ligase (Mycobacterium tuberculosis (strain ATCC 25618 / H37Rv)) (UniProt P9WFW3); assay: Assay for Asp RNA synthetase-1 from Mycobacterium tuberculosis; format: functional; parameters: scale not given: direction of the effect not stated beside the values; settings: 30 µM; further: in the data most compounds retested in dose-response had high values
T1 sequence (whole entry): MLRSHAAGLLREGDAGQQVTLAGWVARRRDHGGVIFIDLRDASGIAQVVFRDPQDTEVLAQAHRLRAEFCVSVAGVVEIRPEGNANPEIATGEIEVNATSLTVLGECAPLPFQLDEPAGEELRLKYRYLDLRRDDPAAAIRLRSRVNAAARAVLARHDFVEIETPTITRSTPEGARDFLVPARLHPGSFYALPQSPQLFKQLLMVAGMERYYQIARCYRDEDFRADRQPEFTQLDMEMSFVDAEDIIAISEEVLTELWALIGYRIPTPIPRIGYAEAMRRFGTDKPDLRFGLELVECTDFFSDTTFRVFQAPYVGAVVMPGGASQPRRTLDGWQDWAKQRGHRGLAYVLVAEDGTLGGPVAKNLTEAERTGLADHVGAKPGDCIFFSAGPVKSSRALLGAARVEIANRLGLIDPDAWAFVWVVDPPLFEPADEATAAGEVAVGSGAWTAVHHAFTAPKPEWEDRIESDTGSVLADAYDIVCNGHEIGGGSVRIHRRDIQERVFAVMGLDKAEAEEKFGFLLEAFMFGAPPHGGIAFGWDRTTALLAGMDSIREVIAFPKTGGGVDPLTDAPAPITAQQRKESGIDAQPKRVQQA

[2] = target: Shiga toxin 2 (Escherichia coli O157:H7) (UniProt P09385+P09386); assay: E. coli 0.157:H7 Shiga Toxin SOP - stx2 screening assay; format: functional; parameters: scale not given: direction of the effect not stated beside the values; settings: 30 µM

Row | Structure (SMILES) | Percent Effect [1] | Percent Effect [2]
1 | Cc1cccc(NC2CCN(C(=O)Nc3cc(F)cc(F)c3)CC2)n1 | -4.31% | -78.9%
2 | CNC(=O)c1ccc(C(=O)N2CCCC2c2cnn(C)c2)cn1 (configuration not stated) | -5.79% | -8.21%
3 | Cc1noc([C@H]2C[C@@H]3CCN(C(=O)N(C)C)C[C@H]3O2)n1 | 3.32% | -1.56%
4 | Cc1nccnc1CN1CCC2(CCCN(C3CCOCC3)C2=O)C1 (configuration not stated) | 2.6% | -28.8%
5 | Cc1cc(-c2nnn(CCC(N)=O)n2)ccc1F | -0.912% | -20.8%
6 | CCc1ccc(CN2CC[C@H]3C[C@H](c4nnc(C)[nH]4)O[C@@H]3C2)o1 | 0.228% | 1.93%
7 | O=c1ccc2c(n1CCN1CCCC1)CCN(Cc1ccoc1)CC2 | -2.69% | -1.66%
8 | CC(CC#N)NC(=O)c1cc(Br)c2c(c1)OCCO2 (configuration not stated) | -8.16% | -5.44%
9 | O=C(NCC1CC1)C1CN(C(=O)c2ccncc2)CC12CCOCC2 (configuration not stated) | 3.22% | -21.5%
10 | Cc1ccc(CC(=O)N2Cc3nccn3CC(Cn3cccn3)C2)cc1 (configuration not stated) | 0.0228% | -2.6%
11 | Cc1nc(C)n(CC2CCCCN2Cc2ncc(C(C)(C)C)o2)n1 (configuration not stated) | -7.07% | -41%
12 | O=C(NS(=O)(=O)c1ccccc1Cl)c1cccc2c1OCCO2 | -6.15% | -2.92%
13 | Cc1cccc2nc(C(=O)N3CCC(Nc4cccnn4)CC3)cn12 | -1.93% | 8.8%
14 | COc1ccc(F)cc1S(=O)(=O)NCC(c1cccn1C)N(C)C (configuration not stated) | -5.43% | 9.89%
15 | COCC1CN(Cc2ccncc2)Cc2nnn(CC3CC3)c21 (configuration not stated) | 0.981% | -28.3%
16 | CCCc1nc(C(C)(C)NC(=O)C2CC(=O)N(CC3CC3)C2)no1 (configuration not stated) | 3.35% | 20%
17 | O=C(NCc1ccccn1)Nc1cc(C(F)(F)F)c[nH]c1=O | 1.37% | -24.9%
18 | CSc1ccc(C(CNC(=O)C2CC2)N2CCc3sccc3C2)cc1 (configuration not stated) | -0.15% | 11.2%
19 | O=C(NCCn1ccnc1)c1cccc(F)c1 | 3.65% | 24.2%

Row | Structure (SMILES) | Percent Effect [1] | Percent Effect [2]
20 | Cc1cccc(-c2ccc3nc(C4CCN(CC5CC5)CC4)nn3c2)c1 | -1.89% | -31.4%
21 | Cn1nc2c(cc1=O)CN(Cc1nc(-c3cccs3)no1)CC2 | 1.81% | 3.81%
22 | COc1c(CNC2CCCOc3ccccc32)c(C)nn1C (configuration not stated) | -2.86% | -2.26%
23 | CCc1nc(CN2CCOC(Cn3nc(C)nc3C)C2)no1 (configuration not stated) | 3.17% | 28.4%
24 | CS(=O)(=O)c1ccc(OCCNCc2ccc(F)cc2F)cc1 | 4.17% | -84.6%
25 | Cc1nsc(N2CCCN(c3nc(C4CC4)ns3)CC2)n1 | 0.575% | -18.6%
26 | CCOCCCC(=O)NCc1cn2cc(Br)ccc2n1 | 0.599% | -66%
27 | Cc1ccc(-n2nnc(C(=O)NS(C)(=O)=O)c2C2CC2)cc1 | 0.379% | -7.97%
28 | COc1cc(CNC(=O)Nc2cc(C(F)(F)F)c[nH]c2=O)ccn1 | -3.59% | 25.7%
29 | O=C1COC2(CCN(C(=O)c3ccco3)CC2)CN1Cc1cccnc1 | -2.62% | -14.9%
30 | CSc1nccn1-c1cccc(C(=O)NCCCN2CCOCC2)c1 | -1.07% | 27.6%
31 | O=C(c1cccnc1N1CCOCC1)N1CCCC1Cn1cccn1 (configuration not stated) | -2.94% | 31.6%
32 | CC(C)(C)n1cc(C(=O)N2CCN(Cc3ccsc3)CC2)cn1 | -3.48% | 30.7%
33 | CC(C)Oc1ccc(CNC(=O)CC(F)(F)F)cc1F | -4.64% | 33.4%
34 | COCCC(=O)N1CCc2cc(Cl)cc(Cl)c2C1 | 1.46% | -18.1%
35 | COCCN(C)CCN1CC2(CCN(C(=O)C3CCOC3)CC2)OC1=O (configuration not stated) | -1.75% | -24.2%
36 | Cc1cc(S(=O)(=O)Nc2cccc(-n3cccc3)c2)sc1C(=O)O | 7.63% | 11%
37 | CN(C)CCOCC1CN(CC2CCOCC2)Cc2nnn(C)c21 (configuration not stated) | -1.11% | -12.4%
38 | O=C(C[C@@H]1COC[C@H]2CN(Cc3ccc(F)cc3)C[C@@H]12)N1CCOCC1 | 2.03% | -38.2%

Row | Structure (SMILES) | Percent Effect [1] | Percent Effect [2]
39 | CCCN(Cc1ccccc1)Cn1nc(C)c2c(C)onc2c1=O | 9.28% | 6.54%
40 | CC(Cn1cccn1)NC(=O)NCc1ccc(S(N)(=O)=O)cc1 (configuration not stated) | 6.49% | 14.9%
41 | CN(Cc1nnc(C2CC2)n1C)C1CCN(Cc2ccc(F)cc2)C1 (configuration not stated) | 11.8% | 9.62%
42 | Cc1ccccc1C(=O)CN1C(=O)c2ccccc2CS1(=O)=O | 0.881% | -11.1%
43 | CC(C)c1nc(C2CCCN2CC(=O)Nc2ccc(Cl)cn2)no1 (configuration not stated) | -6.33% | 9.53%
44 | COc1ccc(-c2ccnc3c2C(=O)CCC3)cc1 | -5.43% | -32.1%
45 | O=C(NCCn1ccnc1)N1CCN(Cc2cccs2)CC1 | 0.0694% | -34.2%
46 | O=c1cc(CN2CCCC(CCc3c(F)cccc3F)C2)[nH]c(=O)[nH]1 (configuration not stated) | 3.07% | -12.7%
47 | CN(Cc1cnn(C)c1)C(=O)NC1CCN(c2ncccn2)CC1 | -1.27% | 10.9%
48 | CCOC(=O)NC(C(=O)NCc1ccc(N2CCCCC2)nc1)C(C)C (configuration not stated) | -3.06% | 21.9%
49 | Cc1cnn(C(C)C2CC2)c1NC(=O)c1cnccn1 (configuration not stated) | -3.45% | -3.84%
50 | c1ccc(-c2nc(CN3CCCC(Cn4cncn4)C3)co2)cc1 (configuration not stated) | 0.247% | -67.5%
51 | Cc1ccc(NC(=O)CNc2cccc3c2CCCC3)c(Br)c1 | -0.719% | 7.99%
52 | COc1cccc(CN2CCC(c3cc(O)nc(C)n3)C2)c1 (configuration not stated) | -3.62% | -14.1%
53 | O=C(C1=CC2(CCNCC2)c2ccccc21)N1CCCC1 | 3.17% | -0.391%
54 | Cc1cc(CN(C)C(=O)NC2CCN(Cc3ccccc3)C2)no1 (configuration not stated) | 2.94% | -10.9%
55 | CNC(=O)CN(C)c1nc(-c2ccncc2)nc2c1CCN(C(C)=O)C2 | -1.03% | -0.42%
56 | Cc1nccn1CC1CCCN1CCCc1nc(-c2cccs2)no1 (configuration not stated) | 5.89% | 16.4%
